{"source": "PubChem BioAssay (Tox21)", "note": "Results filed as inconclusive are left out. A number with no mark means an inactive call. Calls of active or inactive are those of the source. Calls come from the whole dose curve; as a rule, active = well fitted inhibition curve with a large enough effect in the signal ratio in the repeat runs, with a control signal flat; inconclusive = weak or mixed curves, or effect the other way; inactive = flat fitted curve, though single readings scatter; the % refers to the signal ratio. % is set by controls: 0 for no effect and ±100 for the full control effect; potency is the fitted concentration of half-maximal effect."}
{"biological_target": "D(2) dopamine receptor (Homo sapiens) (UniProt P14416)", "sequence (P14416 whole entry, looked up)": "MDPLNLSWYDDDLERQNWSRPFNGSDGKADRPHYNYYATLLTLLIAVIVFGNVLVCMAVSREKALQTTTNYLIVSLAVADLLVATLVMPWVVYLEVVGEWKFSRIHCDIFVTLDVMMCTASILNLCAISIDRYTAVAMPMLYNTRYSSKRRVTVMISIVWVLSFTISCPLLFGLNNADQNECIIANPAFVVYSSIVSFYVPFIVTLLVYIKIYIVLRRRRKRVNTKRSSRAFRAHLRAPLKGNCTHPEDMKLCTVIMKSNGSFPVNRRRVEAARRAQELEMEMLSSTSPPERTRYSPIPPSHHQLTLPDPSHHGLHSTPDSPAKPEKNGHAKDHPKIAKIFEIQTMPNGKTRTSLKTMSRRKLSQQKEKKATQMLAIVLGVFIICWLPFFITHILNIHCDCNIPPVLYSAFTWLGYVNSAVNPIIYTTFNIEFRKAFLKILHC", "test": "Dopamine D2 receptor (DRD2) small molecule antagonists, cell-based qHTS assay (AID 1963595)", "conditions": "HEK293-DRD2 cAMP HTRF antagonist mode; series mostly up to 92.4 µM; activity change, negative = inhibition: at the top concentration", "source_text": "National Center for Advancing Translational Sciences [NCATS]\nDivision of Preclinical Innovation [DPI]\nU.S. Environmental Protection Agency [EPA]\nNational Institutes of Environmental Health Sciences [NIEHS]\nNational Toxicology Program [NTP]\nU.S. Food and Drug Administration [FDA]\nDRD2 is the D2 subtype of the dopamine receptor, which is coupled to Gi subtype of G protein-coupled receptor. This G protein-coupled receptor inhibits adenylyl cyclase activity. The DRD2-HEK293 cell line stably expressing D2 dopamine receptor can be used for screening agonists and antagonists of interactions between D2 and its ligands. The Hek293-DRD2 cAMP assay is based on HTRF technology. It measures changes of cAMP accumulation in response to Gi coupled GPCR activation or inhibition.\nTox21 Assay Protocol Summary:\nDRD2-Hek293 cells were dispensed at 600 cells/3uL/well in 1536-well white plates using a Multidrop Dispenser. After the assay plates were incubated at a 37 C/5% CO2 incubator for 24 h, 1 uL of Ro20-1724 at final concentration of 0.1 mM was transferred to the assay plate by a Flying Reagent Dispenser. Following Ro20-1724 addition, 23 nL of compound dissolved in DMSO, positive controls or DMSO only was added to the assay plates via Wako pintool station. The assay plates were incubated at room temperature for 10 min. Next, 1 uL of mixture of NKH477 (final concentration at 200 nM) and quinpirole (final concentration at 12 nM) was added into the plates. After the assay plates were incubated at room temperature for an additional 30 min, 2.5 ul/well of cAMP-d2 and 2.5 ul/well of anti-cAMP-cryptate were added respectively into the assay plates using a Flying Reagent Dispenser. The plates were incubated at room temperature for 1 h. The fluorescence intensity in the plates was measured at 340 nm excitation and 665 & 620 nm emission by an Envision plate reader."}
{"smiles": "CCNc1nc(Cl)nc(NC(C)(C)C#N)n1", "Potency": "inactive"}
{"smiles": "CCCCCCCCCCBr", "activity change, negative = inhibition": "0.602%"}
{"smiles": "C(CCOCC1CO1)COCC1CO1", "note": "(stereo not given)", "activity change, negative = inhibition": "4.59%"}
{"smiles": "CCc1cc(C)cc(CC)c1-c1c(OC(=O)C(C)(C)C)n2n(c1=O)CCOCC2", "activity change, negative = inhibition": "-6.36%"}
{"smiles": "O=P(Oc1ccccc1)(Oc1ccccc1)Oc1ccccc1", "activity change, negative = inhibition": "15.9%"}
{"smiles": "CNc1cnn(-c2cccc(C(F)(F)F)c2)c(=O)c1Cl", "Potency": "inactive"}
{"smiles": "ClCC1CO1", "note": "(stereo not given)", "activity change, negative = inhibition": "-2.28%"}
{"smiles": "COc1cccc(C=O)c1", "activity change, negative = inhibition": "5.04%"}
{"smiles": "CCCCCCCCCCCCn1cc[n+](C)c1", "Potency": "inactive"}
{"smiles": "CCCCCCCCCCCCCCCl", "activity change, negative = inhibition": "5.65%"}
{"smiles": "O=C(O)C(F)(F)C(F)(F)C(F)(F)C(F)(F)C(F)(F)C(F)(F)C(F)(F)C(F)(F)C(F)(F)C(F)(F)F", "activity change, negative = inhibition": "0.385%"}
{"smiles": "Oc1c(Br)cc(Br)cc1Br", "Potency": "inactive"}
{"smiles": "C=COCCCl", "activity change, negative = inhibition": "3.83%"}
{"smiles": "CCOC(=O)C(c1c(O)c2ccccc2oc1=O)c1c(O)c2ccccc2oc1=O", "activity change, negative = inhibition": "1.67% [at 42.5 µM]"}
{"smiles": "COc1ccc2c3c1O[C@H]1[C@@H](O)C=C[C@H]4[C@@H](C2)N(C)CC[C@@]341", "activity change, negative = inhibition": "-0.0788%"}
{"smiles": "COc1ccc2c3c1O[C@H]1[C@H](O)CC[C@H]4[C@@H](C2)N(C)CC[C@@]341", "activity change, negative = inhibition": "7.84%"}
{"smiles": "CCCCCCCCCCCC[N+](C)(C)CCOc1ccccc1", "Potency": "48.6 µM (active)"}
{"smiles": "CC(C)OS(C)(=O)=O", "activity change, negative = inhibition": "6.04%"}
{"smiles": "C=CC(C)=O", "activity change, negative = inhibition": "-5.75%"}
{"smiles": "CCOP(=O)(OCC)SCCSCC", "Potency": "inactive"}
{"smiles": "CC(C)(C)OOC(C)(C)C", "Potency": "inactive"}
{"smiles": "Cc1cccc(C)c1NC(=O)CN1CCCC1=O", "Potency": "inactive"}
{"smiles": "CC(C)C1(C)N=C(c2ncccc2C(=O)O)NC1=O", "note": "(stereo not given)", "activity change, negative = inhibition": "9.49%"}
{"smiles": "N#Cc1cc(Br)c(O)c(Br)c1", "Potency": "inactive"}
{"smiles": "CCC(C)n1c(=O)[nH]c(C)c(Br)c1=O", "note": "(stereo not given)", "activity change, negative = inhibition": "9.04%"}
{"smiles": "CCCCOC(=O)COC(=O)c1ccccc1C(=O)OCCCC", "Potency": "inactive"}
{"smiles": "Oc1ccccc1Cl", "Potency": "inactive"}
{"smiles": "CN(C)CCc1c[nH]c2cccc(OP(=O)(O)O)c12", "activity change, negative = inhibition": "-2.37%"}
{"smiles": "C#CCN(C)[C@H](C)Cc1ccccc1", "Potency": "inactive"}
{"smiles": "CC1(C)[C@H](C(=O)O[C@H](C#N)c2cccc(Oc3ccccc3)c2)[C@@H]1C=C(Br)Br", "Potency": "inactive"}
{"smiles": "CNC(=O)Oc1cccc2c1OC(C)(C)O2", "Potency": "inactive"}
{"smiles": "CCCCCCC#N", "activity change, negative = inhibition": "0.135%"}
{"smiles": "CCCCN=C=O", "activity change, negative = inhibition": "0.775%"}
{"smiles": "COC(=O)C(Br)CBr", "note": "(stereo not given)", "activity change, negative = inhibition": "-6.27%"}
{"smiles": "OCCN(CCO)CCO", "Potency": "inactive"}
{"smiles": "O=C(O)C(Cl)(Cl)Cl", "Potency": "inactive"}
{"smiles": "CC(c1ccc(O)cc1)c1ccc(O)cc1", "activity change, negative = inhibition": "-5.73%"}
{"smiles": "CC1=C2[C@H]3OC(=O)[C@@H](C)[C@@H]3CC[C@@]2(C)C=CC1=O", "activity change, negative = inhibition": "-7.46% [at 42.5 µM]"}
{"smiles": "N#CCCCCC#N", "Potency": "inactive"}
{"smiles": "COc1nc(NC(C)C)nc(NC(C)C)n1", "Potency": "inactive"}
